Holding throughout (assay): DAPPL (digital affinity profiling via proximity ligation, sequencing); 10 mM Tris-HCl pH 7.5, 50 mM NaCl, 1 mM DTT, 4% glycerol, room temperature, 30 min; GST-TFs on glutathione beads, 16-mer random dsDNA library, 0.1% formaldehyde crosslink after washing; high values mean tight binding
One experiment concerns the target T1, FEV (Homo sapiens, UniProt Q99581 1-238).
T1 sequence: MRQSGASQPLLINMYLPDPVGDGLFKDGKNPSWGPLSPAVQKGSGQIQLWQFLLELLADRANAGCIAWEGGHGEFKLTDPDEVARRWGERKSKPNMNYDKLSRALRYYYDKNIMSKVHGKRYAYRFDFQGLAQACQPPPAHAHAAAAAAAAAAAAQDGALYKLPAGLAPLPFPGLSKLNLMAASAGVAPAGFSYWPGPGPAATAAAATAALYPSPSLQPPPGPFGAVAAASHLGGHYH
The conditions noted are these: protein: recombinant; tags: N-terminal GST; dsDNA, one strand shown. The procedure, abridged: (§1)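 Binding signal is each hexamer's read frequency for a factor divided by its frequency in the tag-only sample. The factors were GST-fused human transcription factors from yeast, captured on glutathione beads, DNA-barcoded and pooled with that sample. Pools were incubated with 200 nmole of a random double-stranded 16-mer DNA library in Tris/NaCl/DTT/glycerol buffer at room temperature for 30 min, then washed, crosslinked with 0.1% formaldehyde, proximity-ligated with BsaI/T4 ligase (1 h, 37 °C), PCR-amplified and sequenced on an Illumina NextSeq500.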

The target in another experiment is ETV5 (Homo sapiens, UniProt P41161 1-510). Conditions: protein: recombinant; tags: N-terminal GST; dsDNA, one strand shown. The procedure, abridged:
as §1

A further experiment concerns the target HSF1 (Homo sapiens, UniProt Q00613 1-529). The conditions noted are these: protein: recombinant; tags: N-terminal GST; chain copies: 3; dsDNA, one strand shown. The procedure, abridged: as §1
Another experiment has as its target T2, SPIC (Homo sapiens, UniProt Q8N5J4 1-248).
T2 sequence: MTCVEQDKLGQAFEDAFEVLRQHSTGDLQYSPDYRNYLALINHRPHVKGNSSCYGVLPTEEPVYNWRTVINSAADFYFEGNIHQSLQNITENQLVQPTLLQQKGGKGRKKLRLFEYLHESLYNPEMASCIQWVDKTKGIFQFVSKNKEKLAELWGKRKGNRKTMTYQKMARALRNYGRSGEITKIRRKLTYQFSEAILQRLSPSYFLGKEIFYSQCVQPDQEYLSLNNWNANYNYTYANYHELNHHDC
Conditions: protein: recombinant; tags: N-terminal GST; dsDNA, one strand shown. A digest of the protocol: as §1

Another experiment deals with ELF4 (Homo sapiens, UniProt Q99607 1-663). Conditions: protein: recombinant; tags: N-terminal GST; dsDNA, one strand shown. The procedure, abridged:
as §1

The target of the next experiment is T3, ELK4 (Homo sapiens, UniProt P28324-2 1-405).
T3 sequence: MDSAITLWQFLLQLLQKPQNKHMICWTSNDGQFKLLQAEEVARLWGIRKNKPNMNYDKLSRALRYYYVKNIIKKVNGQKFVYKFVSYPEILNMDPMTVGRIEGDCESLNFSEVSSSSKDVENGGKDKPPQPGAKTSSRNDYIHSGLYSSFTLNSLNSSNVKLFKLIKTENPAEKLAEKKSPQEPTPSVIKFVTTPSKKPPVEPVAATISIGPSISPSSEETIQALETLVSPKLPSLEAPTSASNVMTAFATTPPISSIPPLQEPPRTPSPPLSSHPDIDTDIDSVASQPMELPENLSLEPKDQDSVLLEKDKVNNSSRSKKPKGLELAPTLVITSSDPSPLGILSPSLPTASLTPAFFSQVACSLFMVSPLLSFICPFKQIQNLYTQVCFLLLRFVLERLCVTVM
The conditions noted are these: protein: recombinant; tags: N-terminal GST; dsDNA, one strand shown. A digest of the protocol: as §1

The target in the next experiment is T4, ETV2 (Homo sapiens, UniProt O00321 1-342).
T4 sequence: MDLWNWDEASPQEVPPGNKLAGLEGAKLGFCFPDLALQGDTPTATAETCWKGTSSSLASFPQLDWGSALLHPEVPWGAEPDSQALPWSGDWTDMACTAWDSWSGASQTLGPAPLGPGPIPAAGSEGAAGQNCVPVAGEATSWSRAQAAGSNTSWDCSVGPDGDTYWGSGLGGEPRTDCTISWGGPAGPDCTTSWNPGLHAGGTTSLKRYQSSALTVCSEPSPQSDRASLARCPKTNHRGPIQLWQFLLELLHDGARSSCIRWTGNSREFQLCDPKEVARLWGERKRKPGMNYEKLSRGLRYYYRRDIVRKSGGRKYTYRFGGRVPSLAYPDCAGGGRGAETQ
The conditions noted are these: protein: recombinant; tags: N-terminal GST; dsDNA, one strand shown. A digest of the protocol:
as §1

A further experiment concerns the target T5, ELF3 (Homo sapiens, UniProt P78545 1-371).
T5 sequence: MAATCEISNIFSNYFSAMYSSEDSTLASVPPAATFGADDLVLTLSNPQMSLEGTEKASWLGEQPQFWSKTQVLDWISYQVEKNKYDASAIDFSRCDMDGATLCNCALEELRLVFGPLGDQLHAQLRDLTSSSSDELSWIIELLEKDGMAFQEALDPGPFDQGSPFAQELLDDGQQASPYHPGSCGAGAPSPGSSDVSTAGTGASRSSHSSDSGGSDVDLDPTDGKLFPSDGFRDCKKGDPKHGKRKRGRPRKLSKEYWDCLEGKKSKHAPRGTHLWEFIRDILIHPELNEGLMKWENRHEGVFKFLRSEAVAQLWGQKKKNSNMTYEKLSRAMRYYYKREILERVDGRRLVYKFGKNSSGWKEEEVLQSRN
Conditions: protein: recombinant; tags: N-terminal GST; dsDNA, one strand shown. A digest of the protocol:
as §1

In the next experiment the target is CRX (Homo sapiens, UniProt O43186 1-299). Conditions: protein: recombinant; tags: N-terminal GST; dsDNA, one strand shown. The procedure, abridged: as §1
Sequence of CRX (O43186 whole entry): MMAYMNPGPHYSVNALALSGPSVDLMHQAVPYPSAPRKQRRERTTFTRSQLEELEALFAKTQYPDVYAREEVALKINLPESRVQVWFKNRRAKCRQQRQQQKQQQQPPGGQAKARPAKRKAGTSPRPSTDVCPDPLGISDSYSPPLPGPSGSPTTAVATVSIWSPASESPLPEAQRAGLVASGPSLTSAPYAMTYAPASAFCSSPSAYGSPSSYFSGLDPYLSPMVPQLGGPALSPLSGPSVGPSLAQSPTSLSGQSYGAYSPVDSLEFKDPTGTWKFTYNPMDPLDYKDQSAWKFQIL
A further experiment has as its target ETV1 (Homo sapiens, UniProt P50549 1-477). The conditions noted are these: protein: recombinant; tags: N-terminal GST; dsDNA, one strand shown. The procedure, abridged:
as §1

The target in a further experiment is T6, ERF (Homo sapiens, UniProt P50548 1-548).
T6 sequence: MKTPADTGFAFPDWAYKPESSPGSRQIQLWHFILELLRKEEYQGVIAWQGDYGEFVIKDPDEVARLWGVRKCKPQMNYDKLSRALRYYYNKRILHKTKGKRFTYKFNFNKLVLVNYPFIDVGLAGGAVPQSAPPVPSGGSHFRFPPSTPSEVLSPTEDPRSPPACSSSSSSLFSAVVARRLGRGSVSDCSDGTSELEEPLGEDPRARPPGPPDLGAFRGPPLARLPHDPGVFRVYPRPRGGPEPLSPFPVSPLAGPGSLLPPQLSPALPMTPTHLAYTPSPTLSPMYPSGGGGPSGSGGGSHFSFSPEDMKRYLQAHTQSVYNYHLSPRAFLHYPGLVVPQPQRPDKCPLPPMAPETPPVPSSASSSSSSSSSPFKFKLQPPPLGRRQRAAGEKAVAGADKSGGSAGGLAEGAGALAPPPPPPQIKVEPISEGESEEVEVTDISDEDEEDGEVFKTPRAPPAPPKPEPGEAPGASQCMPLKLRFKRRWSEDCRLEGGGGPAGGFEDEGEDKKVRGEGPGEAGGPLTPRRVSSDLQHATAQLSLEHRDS
Conditions: protein: recombinant; tags: N-terminal GST; dsDNA, one strand shown. A digest of the protocol: as §1

A further experiment has as its target T7, ETV3L (Homo sapiens, UniProt Q6ZN32 1-361).
T7 sequence: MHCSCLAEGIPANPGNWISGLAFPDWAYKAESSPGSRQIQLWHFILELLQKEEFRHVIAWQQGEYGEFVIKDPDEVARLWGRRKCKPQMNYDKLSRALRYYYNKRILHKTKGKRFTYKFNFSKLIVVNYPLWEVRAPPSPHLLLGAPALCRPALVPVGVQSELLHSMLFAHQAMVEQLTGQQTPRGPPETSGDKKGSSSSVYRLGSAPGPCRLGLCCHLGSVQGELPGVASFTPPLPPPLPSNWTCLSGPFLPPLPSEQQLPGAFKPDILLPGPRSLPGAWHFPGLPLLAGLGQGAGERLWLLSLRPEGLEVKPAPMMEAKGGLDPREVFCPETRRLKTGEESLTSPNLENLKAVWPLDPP
The conditions noted are these: protein: recombinant; tags: N-terminal GST; dsDNA, one strand shown. The procedure, abridged:
as §1

Another experiment has as its target T8, ETS2 (Homo sapiens, UniProt P15036 1-469).
T8 sequence: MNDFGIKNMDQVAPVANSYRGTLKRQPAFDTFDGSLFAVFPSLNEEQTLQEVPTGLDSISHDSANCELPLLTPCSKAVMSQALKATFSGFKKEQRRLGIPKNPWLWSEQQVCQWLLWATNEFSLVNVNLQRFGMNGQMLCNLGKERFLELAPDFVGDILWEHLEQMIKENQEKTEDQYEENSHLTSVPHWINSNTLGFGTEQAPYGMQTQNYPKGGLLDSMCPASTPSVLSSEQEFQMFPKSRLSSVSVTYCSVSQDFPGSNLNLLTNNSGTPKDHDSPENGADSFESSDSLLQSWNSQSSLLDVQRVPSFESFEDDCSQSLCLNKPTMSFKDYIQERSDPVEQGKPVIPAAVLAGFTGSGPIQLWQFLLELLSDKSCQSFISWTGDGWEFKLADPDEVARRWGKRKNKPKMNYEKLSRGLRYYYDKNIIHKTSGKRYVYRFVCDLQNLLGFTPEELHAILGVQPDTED
The conditions noted are these: protein: recombinant; tags: N-terminal GST; dsDNA, one strand shown. A digest of the protocol:
as §1

The next experiment deals with T9, SPDEF (Homo sapiens, UniProt O95238 1-335).
T9 sequence: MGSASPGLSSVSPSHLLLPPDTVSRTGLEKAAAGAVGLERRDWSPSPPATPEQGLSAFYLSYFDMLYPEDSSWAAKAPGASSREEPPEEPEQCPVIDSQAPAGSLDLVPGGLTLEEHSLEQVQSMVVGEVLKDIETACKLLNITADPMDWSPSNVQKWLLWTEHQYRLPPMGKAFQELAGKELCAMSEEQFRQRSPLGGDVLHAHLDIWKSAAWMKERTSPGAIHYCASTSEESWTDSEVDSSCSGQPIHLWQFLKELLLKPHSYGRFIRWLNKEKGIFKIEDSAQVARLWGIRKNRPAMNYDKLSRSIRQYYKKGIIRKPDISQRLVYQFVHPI
The conditions noted are these: protein: recombinant; tags: N-terminal GST; dsDNA, one strand shown. The procedure, abridged:
as §1

Another experiment concerns the target T10, ETV7 (Homo sapiens, UniProt Q9Y603 1-341).
T10 sequence: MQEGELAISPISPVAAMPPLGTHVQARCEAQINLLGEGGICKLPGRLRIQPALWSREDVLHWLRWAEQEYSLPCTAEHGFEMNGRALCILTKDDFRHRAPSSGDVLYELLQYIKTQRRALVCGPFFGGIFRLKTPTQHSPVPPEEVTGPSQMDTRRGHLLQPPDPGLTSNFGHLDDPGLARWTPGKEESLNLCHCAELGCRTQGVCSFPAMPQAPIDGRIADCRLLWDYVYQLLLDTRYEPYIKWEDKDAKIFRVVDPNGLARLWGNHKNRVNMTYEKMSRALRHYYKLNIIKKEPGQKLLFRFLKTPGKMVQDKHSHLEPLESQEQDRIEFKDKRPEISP
The conditions noted are these: protein: recombinant; tags: N-terminal GST; dsDNA, one strand shown. The procedure, abridged: as §1

A further experiment has as its target T11, ELF5 (Homo sapiens, UniProt Q9UKW6-2 1-255).
T11 sequence: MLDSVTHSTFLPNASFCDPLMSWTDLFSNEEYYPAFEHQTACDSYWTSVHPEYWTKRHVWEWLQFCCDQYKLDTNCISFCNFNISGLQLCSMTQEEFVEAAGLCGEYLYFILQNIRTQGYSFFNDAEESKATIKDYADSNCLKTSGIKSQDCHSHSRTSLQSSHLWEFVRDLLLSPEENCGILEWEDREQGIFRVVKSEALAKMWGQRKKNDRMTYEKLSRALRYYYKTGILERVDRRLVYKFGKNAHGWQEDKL
Conditions: protein: recombinant; tags: N-terminal GST; dsDNA, one strand shown. A digest of the protocol:
as §1

The target of the next experiment is T12, ETV3 (Homo sapiens, UniProt P41162-2 1-143).
T12 sequence: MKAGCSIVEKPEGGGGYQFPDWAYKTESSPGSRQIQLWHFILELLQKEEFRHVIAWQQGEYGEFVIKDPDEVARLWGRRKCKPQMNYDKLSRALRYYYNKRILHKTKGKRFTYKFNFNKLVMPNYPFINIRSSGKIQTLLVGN
The conditions noted are these: protein: recombinant; tags: N-terminal GST; dsDNA, one strand shown. The procedure, abridged:
as §1

In another experiment the target is ETV6 (Homo sapiens, UniProt P41212 1-452). The conditions noted are these: protein: recombinant; tags: N-terminal GST; dsDNA, one strand shown. The procedure, abridged:
as §1

Sequence of ETV5 (P41161 whole entry): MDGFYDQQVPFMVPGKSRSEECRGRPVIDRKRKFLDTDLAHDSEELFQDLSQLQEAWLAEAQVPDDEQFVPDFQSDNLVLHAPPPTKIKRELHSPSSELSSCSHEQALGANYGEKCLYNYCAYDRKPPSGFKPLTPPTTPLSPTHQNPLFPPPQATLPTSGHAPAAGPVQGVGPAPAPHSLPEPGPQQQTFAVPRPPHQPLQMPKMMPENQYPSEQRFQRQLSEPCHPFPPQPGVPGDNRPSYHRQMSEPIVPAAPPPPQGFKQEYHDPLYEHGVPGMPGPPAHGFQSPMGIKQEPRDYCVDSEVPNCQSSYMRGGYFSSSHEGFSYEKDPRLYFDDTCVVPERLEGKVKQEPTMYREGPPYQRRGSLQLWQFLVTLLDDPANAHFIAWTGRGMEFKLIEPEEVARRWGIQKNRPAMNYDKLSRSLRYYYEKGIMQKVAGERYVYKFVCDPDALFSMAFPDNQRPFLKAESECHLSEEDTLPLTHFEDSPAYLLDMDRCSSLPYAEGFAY
Sequence of ETV1 (P50549 whole entry): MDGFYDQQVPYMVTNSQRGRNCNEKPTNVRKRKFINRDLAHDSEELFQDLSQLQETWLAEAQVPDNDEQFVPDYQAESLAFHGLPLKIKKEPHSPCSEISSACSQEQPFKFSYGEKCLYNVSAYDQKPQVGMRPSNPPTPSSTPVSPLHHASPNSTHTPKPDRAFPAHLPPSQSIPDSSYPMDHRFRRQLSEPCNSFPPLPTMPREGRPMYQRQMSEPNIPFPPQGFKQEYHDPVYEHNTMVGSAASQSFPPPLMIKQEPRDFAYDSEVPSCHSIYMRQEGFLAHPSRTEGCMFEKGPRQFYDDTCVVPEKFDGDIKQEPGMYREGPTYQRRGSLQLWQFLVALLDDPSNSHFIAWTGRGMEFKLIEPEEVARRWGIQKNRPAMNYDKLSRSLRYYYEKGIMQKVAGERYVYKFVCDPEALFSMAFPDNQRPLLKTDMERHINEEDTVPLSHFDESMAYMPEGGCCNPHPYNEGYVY
Sequence of ELF4 (Q99607 whole entry): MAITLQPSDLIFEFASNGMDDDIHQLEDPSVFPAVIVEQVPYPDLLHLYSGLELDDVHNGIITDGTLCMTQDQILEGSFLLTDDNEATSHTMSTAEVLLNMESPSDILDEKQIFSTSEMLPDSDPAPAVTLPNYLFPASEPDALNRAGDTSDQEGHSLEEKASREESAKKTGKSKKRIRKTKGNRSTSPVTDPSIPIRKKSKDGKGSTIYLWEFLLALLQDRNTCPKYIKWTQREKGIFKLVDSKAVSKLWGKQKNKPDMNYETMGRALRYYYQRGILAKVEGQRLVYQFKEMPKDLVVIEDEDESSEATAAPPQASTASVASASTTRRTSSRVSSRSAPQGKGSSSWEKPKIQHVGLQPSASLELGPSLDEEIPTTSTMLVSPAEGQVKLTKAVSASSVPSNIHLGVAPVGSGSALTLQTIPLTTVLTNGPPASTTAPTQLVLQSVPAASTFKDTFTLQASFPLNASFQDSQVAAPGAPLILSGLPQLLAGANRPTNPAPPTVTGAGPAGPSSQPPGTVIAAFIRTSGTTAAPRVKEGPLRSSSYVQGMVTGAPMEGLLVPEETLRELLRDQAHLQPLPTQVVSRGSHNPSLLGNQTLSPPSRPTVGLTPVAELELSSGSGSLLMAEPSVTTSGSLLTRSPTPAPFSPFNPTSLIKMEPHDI
Sequence of ETV6 (P41212 whole entry): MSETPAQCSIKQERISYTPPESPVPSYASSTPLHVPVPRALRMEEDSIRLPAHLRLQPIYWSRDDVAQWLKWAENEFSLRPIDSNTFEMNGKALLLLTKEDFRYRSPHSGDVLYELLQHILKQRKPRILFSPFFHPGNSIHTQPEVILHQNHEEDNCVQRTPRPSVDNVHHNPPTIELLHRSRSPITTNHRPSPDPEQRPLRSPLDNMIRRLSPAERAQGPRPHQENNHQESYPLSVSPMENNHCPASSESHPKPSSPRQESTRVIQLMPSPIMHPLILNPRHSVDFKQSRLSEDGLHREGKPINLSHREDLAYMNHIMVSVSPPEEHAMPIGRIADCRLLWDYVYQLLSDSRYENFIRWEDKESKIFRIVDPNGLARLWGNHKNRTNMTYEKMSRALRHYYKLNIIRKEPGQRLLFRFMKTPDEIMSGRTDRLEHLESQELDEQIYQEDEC
Sequence of HSF1 (Q00613 whole entry): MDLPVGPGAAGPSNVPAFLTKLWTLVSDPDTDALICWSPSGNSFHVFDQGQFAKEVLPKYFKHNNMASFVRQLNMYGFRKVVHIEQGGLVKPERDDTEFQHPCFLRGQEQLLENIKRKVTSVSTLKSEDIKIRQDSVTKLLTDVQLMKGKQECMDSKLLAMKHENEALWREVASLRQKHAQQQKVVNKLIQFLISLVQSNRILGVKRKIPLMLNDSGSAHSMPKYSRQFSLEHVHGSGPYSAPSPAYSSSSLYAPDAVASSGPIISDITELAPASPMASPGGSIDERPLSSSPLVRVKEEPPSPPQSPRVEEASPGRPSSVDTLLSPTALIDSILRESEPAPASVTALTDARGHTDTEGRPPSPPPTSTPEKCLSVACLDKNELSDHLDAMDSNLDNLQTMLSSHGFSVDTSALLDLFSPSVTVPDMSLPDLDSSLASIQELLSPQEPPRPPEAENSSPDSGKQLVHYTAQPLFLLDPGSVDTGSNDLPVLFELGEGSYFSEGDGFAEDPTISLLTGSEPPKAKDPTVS

For the sequence TGACCC, the binding signal with FEV was 1.46 fold enrichment (6-mer frequency, TF over GST control); with ETV5, 1.41 fold enrichment (6-mer frequency, TF over GST control); with HSF1, 1.1 fold enrichment (6-mer frequency, TF over GST control); in the experiment with SPIC it was 1.24 fold enrichment (6-mer frequency, TF over GST control); with ELF4, 1.48 fold enrichment (6-mer frequency, TF over GST control); with ELK4, 1.39 fold enrichment (6-mer frequency, TF over GST control). Moreover, the binding signal was 1.56 fold enrichment (6-mer frequency, TF over GST control) in the experiment with ETV2; 1.37 fold enrichment (6-mer frequency, TF over GST control) with ELF3; 1.13 fold enrichment (6-mer frequency, TF over GST control) with CRX; 1.25 fold enrichment (6-mer frequency, TF over GST control) with ETV1; 1.4 fold enrichment (6-mer frequency, TF over GST control) with ERF; 1.3 fold enrichment (6-mer frequency, TF over GST control) with ETV3L. Further, the binding signal with ETS2 is 1.38 fold enrichment (6-mer frequency, TF over GST control); with SPDEF, 1.49 fold enrichment (6-mer frequency, TF over GST control); with ETV7 it was 1.4 fold enrichment (6-mer frequency, TF over GST control); in the experiment with ELF5 it was 1.4 fold enrichment (6-mer frequency, TF over GST control); with ETV3 it was 1.39 fold enrichment (6-mer frequency, TF over GST control); in the experiment with ETV6, 1.28 fold enrichment (6-mer frequency, TF over GST control).

The record behind these values is PMC7862700, “An all-to-all approach to the identification of sequence-specific readers for epigenetic DNA modifications on cytosine”.
